From PubChem BioAssay (NCATS)
Inconclusive results are not listed. The source made the active and inactive calls. Unless noted, calls follow the shape of the dose curve; as a rule, active = well fitted curve in the direction sought with a large enough effect; inconclusive = small, poorly fitted or top-dose-only effect, or another doubt; inactive = no such curve, though single readings can be large; an effect the other way counts as inactive or inconclusive.

Key:
[1] = target: Rap guanine nucleotide exchange factor 3 (Homo sapiens) (UniProt O95398); test: Confirmatory qHTS for agonist of cAMP-regulated guanine nucleotide exchange factor 3 (EPAC1) (AID 1645881);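 also: EPAC1 catalysed release of BODIPY-GDP from Rap1B seen as fluorescence loss; 100% = effect of cAMP agonist control; nearly all actives have a fitted effect of over 75% in size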
Sequence of Rap guanine nucleotide exchange factor 3 (Homo sapiens) (O95398 whole entry, looked up): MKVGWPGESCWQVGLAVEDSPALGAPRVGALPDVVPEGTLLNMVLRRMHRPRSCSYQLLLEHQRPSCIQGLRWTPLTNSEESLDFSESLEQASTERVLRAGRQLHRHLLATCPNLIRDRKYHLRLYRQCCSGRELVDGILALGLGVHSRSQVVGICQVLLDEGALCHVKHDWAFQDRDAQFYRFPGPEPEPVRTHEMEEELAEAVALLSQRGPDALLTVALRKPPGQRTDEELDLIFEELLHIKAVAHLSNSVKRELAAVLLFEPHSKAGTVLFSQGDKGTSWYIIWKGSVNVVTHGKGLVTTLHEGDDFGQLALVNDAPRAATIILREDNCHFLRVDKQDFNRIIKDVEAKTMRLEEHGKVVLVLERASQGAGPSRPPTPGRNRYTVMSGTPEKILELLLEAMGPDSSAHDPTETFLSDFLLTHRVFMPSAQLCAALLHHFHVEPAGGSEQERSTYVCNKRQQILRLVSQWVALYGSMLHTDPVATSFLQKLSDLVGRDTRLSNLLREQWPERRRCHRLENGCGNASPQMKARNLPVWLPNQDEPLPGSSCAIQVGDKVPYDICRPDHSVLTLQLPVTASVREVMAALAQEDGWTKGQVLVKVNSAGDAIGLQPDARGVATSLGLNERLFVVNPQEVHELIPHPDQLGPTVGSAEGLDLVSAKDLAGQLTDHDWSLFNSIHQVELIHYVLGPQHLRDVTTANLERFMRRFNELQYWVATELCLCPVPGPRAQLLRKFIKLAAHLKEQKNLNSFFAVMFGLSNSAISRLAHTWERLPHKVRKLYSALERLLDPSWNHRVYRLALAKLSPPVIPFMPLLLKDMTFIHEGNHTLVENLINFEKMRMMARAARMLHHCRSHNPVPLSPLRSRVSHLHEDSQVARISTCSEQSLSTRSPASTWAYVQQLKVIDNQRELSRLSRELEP

[2] = target: Rap guanine nucleotide exchange factor 4 (Homo sapiens) (UniProt Q8WZA2); test: Confirmatory qHTS for agonist of cAMP-regulated guanine nucleotide exchange factor 4 (EPAC2) (AID 1645884);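 also: nucleotide exchange releases bodipy-GDP from Rap1 and this lowers its fluorescence; % is scaled to controls: 0 for no effect and ±100 for the full control effect; nearly all actives have a fitted effect of over 65% in size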
Sequence of Rap guanine nucleotide exchange factor 4 (Homo sapiens) (Q8WZA2 whole entry, looked up): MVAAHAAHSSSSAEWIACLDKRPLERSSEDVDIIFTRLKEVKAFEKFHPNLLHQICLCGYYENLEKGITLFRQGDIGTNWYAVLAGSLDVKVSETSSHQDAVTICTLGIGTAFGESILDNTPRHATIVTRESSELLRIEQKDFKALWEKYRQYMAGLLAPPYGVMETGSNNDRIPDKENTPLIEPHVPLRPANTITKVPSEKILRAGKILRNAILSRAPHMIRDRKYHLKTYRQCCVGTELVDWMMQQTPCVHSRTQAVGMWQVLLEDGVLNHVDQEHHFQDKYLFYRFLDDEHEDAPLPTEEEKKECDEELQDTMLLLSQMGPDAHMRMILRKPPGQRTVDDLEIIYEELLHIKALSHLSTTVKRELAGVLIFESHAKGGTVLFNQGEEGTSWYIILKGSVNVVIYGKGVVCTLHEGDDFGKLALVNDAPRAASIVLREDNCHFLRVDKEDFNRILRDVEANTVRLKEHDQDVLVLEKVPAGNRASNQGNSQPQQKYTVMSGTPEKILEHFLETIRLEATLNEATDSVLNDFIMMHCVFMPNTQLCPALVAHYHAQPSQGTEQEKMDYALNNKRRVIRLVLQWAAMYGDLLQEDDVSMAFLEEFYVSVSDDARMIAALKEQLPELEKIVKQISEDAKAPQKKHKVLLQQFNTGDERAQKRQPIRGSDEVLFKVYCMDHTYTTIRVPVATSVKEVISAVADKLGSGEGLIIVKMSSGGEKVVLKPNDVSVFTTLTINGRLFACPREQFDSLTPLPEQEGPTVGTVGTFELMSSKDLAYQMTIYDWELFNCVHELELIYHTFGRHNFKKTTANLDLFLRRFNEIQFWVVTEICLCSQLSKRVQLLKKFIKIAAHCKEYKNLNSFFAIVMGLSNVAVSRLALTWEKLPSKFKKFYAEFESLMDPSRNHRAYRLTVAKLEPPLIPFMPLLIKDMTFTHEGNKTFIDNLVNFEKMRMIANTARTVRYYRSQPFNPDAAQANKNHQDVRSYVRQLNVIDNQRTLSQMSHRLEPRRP

[3] = target: Rap guanine nucleotide exchange factor 4 (Homo sapiens) (UniProt Q8WZA2); test: Confirmatory qHTS for antagonist of cAMP-regulated guanine nucleotide exchange factor 4 (EPAC2) (AID 1645885); also: % is scaled to controls: 0 for no effect and ±100 for the full control effect; nearly all actives have a fitted effect of over 25% in size
[4] = target: Rap guanine nucleotide exchange factor 3 (Homo sapiens) (UniProt O95398); test: Counterscreen qHTS for antagonist of cAMP-regulated guanine nucleotide exchange factor 3 (EPAC1) (AID 1645888);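 also: fluorescence loss as bound BODIPY-GDP is released from Rap1B; % of control where 0% means no effect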
Outline: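 Measured: fluorescence of BODIPY-GDP bound to Rap1B, which falls as exchange proceeds. Conditions include 50 uM competing GDP, 5 and 30 min reads, and a later cAMP challenge for antagonist detection.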

[5] = target: ATP-dependent 6-phosphofructokinase (Trypanosoma brucei brucei) (UniProt O15648); test: qHTS Assay to Find Inhibitors of T. brucei phosphofructokinase: hit validation (AID 492961);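 also: luminescence reports ADP formed as PFK phosphorylates fructose-6-phosphate with ATP; % is scaled to controls: 0 for no effect and ±100 for the full control effect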
Sequence of ATP-dependent 6-phosphofructokinase (Trypanosoma brucei brucei) (O15648 whole entry, looked up): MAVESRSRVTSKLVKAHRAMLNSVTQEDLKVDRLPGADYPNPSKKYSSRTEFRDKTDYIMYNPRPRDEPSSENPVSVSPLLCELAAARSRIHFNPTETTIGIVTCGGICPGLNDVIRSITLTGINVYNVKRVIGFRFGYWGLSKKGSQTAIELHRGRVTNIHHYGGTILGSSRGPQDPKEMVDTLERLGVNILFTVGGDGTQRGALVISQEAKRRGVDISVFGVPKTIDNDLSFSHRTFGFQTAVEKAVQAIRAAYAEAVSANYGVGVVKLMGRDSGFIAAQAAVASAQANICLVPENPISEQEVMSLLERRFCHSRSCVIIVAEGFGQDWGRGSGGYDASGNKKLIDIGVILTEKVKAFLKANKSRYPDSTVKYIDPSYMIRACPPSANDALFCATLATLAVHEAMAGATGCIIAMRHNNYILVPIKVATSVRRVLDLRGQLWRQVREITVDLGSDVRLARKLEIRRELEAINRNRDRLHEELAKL
Outline: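 PFK 1.25 nM, F6P 0.5 mM, ATP 0.1 mM, MgCl2 5 mM, 0.1 M TEA pH 8.0, Tween20 0.01%, BSA 0.1%; 45 min RT. ADP-Glo two-step detection, luminescence. qHTS titration; curve fitting with curve-class categorization.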

[6] = target: Ubiquitin carboxyl-terminal hydrolase 1 (Homo sapiens) (UniProt O94782); test: Inhibitors of USP1/UAF1: Pilot qHTS (AID 504865);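 also: rhodamine fluorescence freed from ubiquitin-rhodamine substrate followed over time; top concentration of the series differs between compounds; % is scaled to controls: 0 for no effect and ±100 for the full control effect; nearly all actives have a fitted effect of over 35% in size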
Sequence of Ubiquitin carboxyl-terminal hydrolase 1 (Homo sapiens) (O94782 whole entry, looked up): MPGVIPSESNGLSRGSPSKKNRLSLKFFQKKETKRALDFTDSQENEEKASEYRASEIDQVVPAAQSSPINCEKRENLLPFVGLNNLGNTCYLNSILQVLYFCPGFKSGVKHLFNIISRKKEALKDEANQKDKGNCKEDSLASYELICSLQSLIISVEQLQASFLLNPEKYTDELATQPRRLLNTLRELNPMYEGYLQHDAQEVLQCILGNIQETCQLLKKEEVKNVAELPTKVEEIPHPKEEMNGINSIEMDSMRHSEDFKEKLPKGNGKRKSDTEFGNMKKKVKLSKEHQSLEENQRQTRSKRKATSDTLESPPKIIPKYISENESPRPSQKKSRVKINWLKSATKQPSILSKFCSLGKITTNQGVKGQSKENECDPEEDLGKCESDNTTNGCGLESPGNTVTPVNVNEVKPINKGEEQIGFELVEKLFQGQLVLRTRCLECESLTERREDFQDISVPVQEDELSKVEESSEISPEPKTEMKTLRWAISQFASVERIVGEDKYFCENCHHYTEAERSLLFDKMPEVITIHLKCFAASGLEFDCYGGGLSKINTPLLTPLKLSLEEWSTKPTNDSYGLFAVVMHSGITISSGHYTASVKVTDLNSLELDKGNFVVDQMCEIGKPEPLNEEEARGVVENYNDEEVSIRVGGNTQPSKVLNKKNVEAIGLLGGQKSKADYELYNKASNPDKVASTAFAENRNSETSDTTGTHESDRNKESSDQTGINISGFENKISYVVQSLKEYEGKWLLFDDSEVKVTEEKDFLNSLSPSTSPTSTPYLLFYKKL
Outline: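 1nM USP1/UAF1 + cpd, 15 min RT; start w/ Ub-Rho 150nM final; kinetic FL 480/540 nm, 6 reads q60 s. Buffer 50mM HEPES pH 7.8, 0.5mM EDTA, 1mM TCEP, 0.01% Tween-20, 0.1 mg/ml BSA.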

[7] = target: Luciferin 4-monooxygenase (Photinus pyralis) (UniProt P08659); test: Biochemical firefly luciferase enzyme assay for NPC (AID 624030); also: potency is read from the fitted curve at half-maximal effect; nearly all actives have a fitted effect of over 70% in size
Sequence of Luciferin 4-monooxygenase (Photinus pyralis) (P08659 whole entry, looked up): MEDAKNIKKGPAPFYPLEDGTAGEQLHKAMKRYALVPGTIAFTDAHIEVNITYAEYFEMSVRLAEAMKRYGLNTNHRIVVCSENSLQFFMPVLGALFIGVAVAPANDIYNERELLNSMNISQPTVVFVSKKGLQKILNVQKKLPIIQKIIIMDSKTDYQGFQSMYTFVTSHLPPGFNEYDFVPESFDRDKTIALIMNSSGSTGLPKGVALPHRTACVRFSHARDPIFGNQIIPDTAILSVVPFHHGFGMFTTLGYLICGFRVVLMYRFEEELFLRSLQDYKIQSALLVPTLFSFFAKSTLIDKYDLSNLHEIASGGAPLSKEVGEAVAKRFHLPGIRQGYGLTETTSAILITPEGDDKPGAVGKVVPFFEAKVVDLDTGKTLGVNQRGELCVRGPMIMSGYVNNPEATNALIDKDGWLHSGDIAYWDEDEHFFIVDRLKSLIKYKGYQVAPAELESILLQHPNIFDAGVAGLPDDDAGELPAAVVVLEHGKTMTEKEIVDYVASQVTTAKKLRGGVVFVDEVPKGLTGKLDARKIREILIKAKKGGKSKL
Outline: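 Counter-screen for direct inhibition of the luciferase enzyme by approved-drug library compounds, run at 10 nM enzyme in 50 mM Tris acetate (final). Luminescence was read within 5 min of enzyme-buffer addition and normalized to PTC124 versus DMSO (0%).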

[8] = S16 Schwann cell viability assay (CellTiter-Glo assay) (AID 624031);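 also: cellular ATP luminescence as a viability measure; plate controls were DMSO-treated cells for no effect and cell-free wells for full effect; nearly all actives have a fitted effect of over 70% in size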
Outline: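 Native S16 rat Schwann cells in DMEM/10% FBS without phenol red were incubated overnight, then exposed to compounds for 24 h at 37 °C/5% CO2. Viability was read as ATP luminescence (CellTiter-Glo), normalized to no-cell wells and DMSO (0%).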

[9] = S16 Schwann cell PMP22 intronic element firefly luciferase assay (AID 624032);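 also: plate controls were DMSO for no effect and PTC124 positive control mean for full effect; nearly all actives have a fitted effect of over 30% in size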
Outline: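 Rat S16 Schwann cells stably carrying a PMP22 intronic element-driven Fluc reporter were seeded overnight, then exposed to compounds for 24 h at 37 °C. Luminescence was normalized to PTC124 (positive control) and DMSO (0% activity).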

[10] = S16 Schwann cell PMP22 intronic element beta-lactamase assay (AID 624044; calls by dose curve;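 also: 0% = DMSO and -100% = potassium clavulanate positive control; nearly all actives have a fitted effect of over 15% in size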)
Outline: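 Rat S16 Schwann cells with beta-Lac driven by a PMP22 intronic element, compound-treated 24 h at 37 °C. LiveBLAzer FRET B/G read: 460 nm normalized to potassium clavulanate vs DMSO; 535 nm FRET as viability; concentration-effect curves classified.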

[11] = NCATS anti-infectives library activity on HEK293 viability as a counter-qHTS vs the C. elegans viability qHTS (AID 1745854);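 also: HEK293 cells exposed to compounds for 24 hr before the viability read; % is scaled to controls: 0 for no effect and ±100 for the full control effect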
Outline: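 HEK293 cells (1,500/well) exposed 24 hr at 37C to 1:5 titrations, up to 41.7 uM final; counter-screen to a C. elegans viability qHTS. Viability by CellTiter-Glo luminescence after 10 min at room temperature; digitonin as control.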

[12] = target: Phospholipid hydroperoxide glutathione peroxidase GPX4 (Homo sapiens) (UniProt P36969); test: Primary qHTS Assay for Inhibitors of Recombinant Selenoprotein Glutathione Peroxidase 4 (GPX4) (AID 1845192); also: nearly all actives have a fitted effect of over 65% in size
Sequence of Phospholipid hydroperoxide glutathione peroxidase GPX4 (Homo sapiens) (P36969 whole entry, looked up): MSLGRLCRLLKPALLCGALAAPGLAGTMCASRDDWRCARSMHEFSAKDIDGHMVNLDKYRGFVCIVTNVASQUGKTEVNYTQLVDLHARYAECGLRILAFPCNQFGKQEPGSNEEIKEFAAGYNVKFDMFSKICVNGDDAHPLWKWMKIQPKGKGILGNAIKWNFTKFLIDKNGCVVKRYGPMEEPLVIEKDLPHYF
Outline: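 GR-coupled readout: 100 nM GR, 1 mM GSH, 0.5 mM NADPH; NADPH fluorescence (ex 340/em 450 nm) read at t=0 and after 15 min RT. GPX4 200 nM, preincubated 30 min with compound; substrate 0.5 mM CHP.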

[13] = qHTS profiling for inhibitors of Plasmodium falciparum proliferation (AID 504749);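 also: 0% = DMSO vehicle and full inhibition = artemisinin control; nearly all actives have a fitted effect of over 60% in size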; conditions: P. falciparum in erythrocytes, SYBR Green DNA, 72 h, at 28.7 µM (top of the series)
Outline: (§1)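 Parasite proliferation within erythrocytes, 72 h exposure. Endpoint: SYBR Green I fluorescence after overnight lysis at room temperature. Controls: 0.29 uM artemisinin, DMSO.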

3D7 = test: as above; conditions: P. falciparum in erythrocytes, SYBR Green DNA, 72 h; series mostly up to 12.8 µM
Outline: as §1

7G8 = test: as above; conditions: P. falciparum in erythrocytes, SYBR Green DNA, 72 h; series mostly up to 12.8 µM
Outline: as §1

AA1029 = test: as above; conditions: P. falciparum in erythrocytes, SYBR Green DNA, 72 h; series mostly up to 12.8 µM
Outline: as §1

AS120 = test: as above; conditions: P. falciparum in erythrocytes, SYBR Green DNA, 72 h; series mostly up to 12.8 µM
Outline: as §1

ATS189 = test: as above; conditions: P. falciparum in erythrocytes, SYBR Green DNA, 72 h; series mostly up to 12.8 µM
Outline: as §1

C2A = test: as above; conditions: P. falciparum in erythrocytes, SYBR Green DNA, 72 h; series mostly up to 12.8 µM
Outline: as §1

CP185 = test: as above; conditions: P. falciparum in erythrocytes, SYBR Green DNA, 72 h; series mostly up to 12.8 µM
Outline: as §1

CP191 = test: as above; conditions: P. falciparum in erythrocytes, SYBR Green DNA, 72 h; series mostly up to 12.8 µM
Outline: as §1

CP192 = test: as above; conditions: P. falciparum in erythrocytes, SYBR Green DNA, 72 h; series mostly up to 12.8 µM
Outline: as §1

CP194 = test: as above; conditions: P. falciparum in erythrocytes, SYBR Green DNA, 72 h; series mostly up to 12.8 µM
Outline: as §1

CP201 = test: as above; conditions: P. falciparum in erythrocytes, SYBR Green DNA, 72 h; series mostly up to 12.8 µM
Outline: as §1

CP203 = test: as above; conditions: P. falciparum in erythrocytes, SYBR Green DNA, 72 h; series mostly up to 12.8 µM
Outline: as §1

CP211 = test: as above; conditions: P. falciparum in erythrocytes, SYBR Green DNA, 72 h; series mostly up to 12.8 µM
Outline: as §1

CP215 = test: as above; conditions: P. falciparum in erythrocytes, SYBR Green DNA, 72 h; series mostly up to 12.8 µM
Outline: as §1

CP217 = test: as above; conditions: P. falciparum in erythrocytes, SYBR Green DNA, 72 h; series mostly up to 12.8 µM
Outline: as §1

CP237 = test: as above; conditions: P. falciparum in erythrocytes, SYBR Green DNA, 72 h; series mostly up to 12.8 µM
Outline: as §1

CP238 = test: as above; conditions: P. falciparum in erythrocytes, SYBR Green DNA, 72 h; series mostly up to 12.8 µM
Outline: as §1

CP247 = test: as above; conditions: P. falciparum in erythrocytes, SYBR Green DNA, 72 h; series mostly up to 12.8 µM
Outline: as §1

CP250 = test: as above; conditions: P. falciparum in erythrocytes, SYBR Green DNA, 72 h; series mostly up to 12.8 µM
Outline: as §1

CP252 = test: as above; conditions: P. falciparum in erythrocytes, SYBR Green DNA, 72 h; series mostly up to 12.8 µM
Outline: as §1

CP256 = test: as above; conditions: P. falciparum in erythrocytes, SYBR Green DNA, 72 h; series mostly up to 12.8 µM
Outline: as §1

CP260 = test: as above; conditions: P. falciparum in erythrocytes, SYBR Green DNA, 72 h; series mostly up to 12.8 µM
Outline: as §1

CP262 = test: as above; conditions: P. falciparum in erythrocytes, SYBR Green DNA, 72 h; series mostly up to 12.8 µM
Outline: as §1

CP265 = test: as above; conditions: P. falciparum in erythrocytes, SYBR Green DNA, 72 h; series mostly up to 12.8 µM
Outline: as §1

CP266 = test: as above; conditions: P. falciparum in erythrocytes, SYBR Green DNA, 72 h; series mostly up to 12.8 µM
Outline: as §1

CP268 = test: as above; conditions: P. falciparum in erythrocytes, SYBR Green DNA, 72 h; series mostly up to 12.8 µM
Outline: as §1

CP269 = test: as above; conditions: P. falciparum in erythrocytes, SYBR Green DNA, 72 h; series mostly up to 12.8 µM
Outline: as §1

CP286 = test: as above; conditions: P. falciparum in erythrocytes, SYBR Green DNA, 72 h; series mostly up to 12.8 µM
Outline: as §1

CP291 = test: as above; conditions: P. falciparum in erythrocytes, SYBR Green DNA, 72 h; series mostly up to 12.8 µM
Outline: as §1

CP297 = test: as above; conditions: P. falciparum in erythrocytes, SYBR Green DNA, 72 h; series mostly up to 12.8 µM
Outline: as §1

CP305 = test: as above; conditions: P. falciparum in erythrocytes, SYBR Green DNA, 72 h; series mostly up to 12.8 µM
Outline: as §1

CP315 = test: as above; conditions: P. falciparum in erythrocytes, SYBR Green DNA, 72 h; series mostly up to 12.8 µM
Outline: as §1

CP325 = test: as above; conditions: P. falciparum in erythrocytes, SYBR Green DNA, 72 h; series mostly up to 12.8 µM
Outline: as §1

CP329 = test: as above; conditions: P. falciparum in erythrocytes, SYBR Green DNA, 72 h; series mostly up to 12.8 µM
Outline: as §1

CP335 = test: as above; conditions: P. falciparum in erythrocytes, SYBR Green DNA, 72 h; series mostly up to 12.8 µM
Outline: as §1

DFO2036 = test: as above; conditions: P. falciparum in erythrocytes, SYBR Green DNA, 72 h; series mostly up to 12.8 µM
Outline: as §1

DIV17 = test: as above; conditions: P. falciparum in erythrocytes, SYBR Green DNA, 72 h; series mostly up to 12.8 µM
Outline: as §1

DIV30 = test: as above; conditions: P. falciparum in erythrocytes, SYBR Green DNA, 72 h; series mostly up to 12.8 µM
Outline: as §1

Dd2 = test: as above; conditions: P. falciparum in erythrocytes, SYBR Green DNA, 72 h; series mostly up to 12.8 µM
Outline: as §1

ECU = test: as above; conditions: P. falciparum in erythrocytes, SYBR Green DNA, 72 h; series mostly up to 12.8 µM
Outline: as §1

FAB9 = test: as above; conditions: P. falciparum in erythrocytes, SYBR Green DNA, 72 h; series mostly up to 12.8 µM
Outline: as §1

GB4 = test: as above; conditions: P. falciparum in erythrocytes, SYBR Green DNA, 72 h; series mostly up to 12.8 µM
Outline: as §1

HB3 = test: as above; conditions: P. falciparum in erythrocytes, SYBR Green DNA, 72 h; series mostly up to 12.8 µM
Outline: as §1

ICS = test: as above; conditions: P. falciparum in erythrocytes, SYBR Green DNA, 72 h; series mostly up to 12.8 µM
Outline: as §1

JCK = test: as above; conditions: P. falciparum in erythrocytes, SYBR Green DNA, 72 h; series mostly up to 12.8 µM
Outline: as §1

N140 = test: as above; conditions: P. falciparum in erythrocytes, SYBR Green DNA, 72 h; series mostly up to 12.8 µM
Outline: as §1

P93_24 = test: as above; conditions: P. falciparum in erythrocytes, SYBR Green DNA, 72 h; series mostly up to 12.8 µM
Outline: as §1

P94_40 = test: as above; conditions: P. falciparum in erythrocytes, SYBR Green DNA, 72 h; series mostly up to 12.8 µM
Outline: as §1

PAD = test: as above; conditions: P. falciparum in erythrocytes, SYBR Green DNA, 72 h; series mostly up to 12.8 µM
Outline: as §1

PC15 = test: as above; conditions: P. falciparum in erythrocytes, SYBR Green DNA, 72 h; series mostly up to 12.8 µM
Outline: as §1

CCOC(=O)[C@@H](NC(=O)/C=C/[C@H]1O[C@@H](n2cc(C)c(=O)[nH]c2=O)C[C@@H]1O)C(C)C
inactive: Potency [1] | Potency [2] | Potency [3] | Potency [4]

Nc1nc(NC2CC2)c2ncn([C@H]3C=C[C@@H](CO)C3)c2n1
inactive: outcome [5] | Potency [6] | outcome [8] | Potency [9] | Potency [10] | outcome [11] | Potency [12] | activity, negative = inhibition ([13]; parasite line A) 8.14% | activity, negative = inhibition ([13]; parasite line B) 1.25% | Potency (3D7) | Potency (7G8) | Potency (AA1029) | Potency (AS120) | Potency (ATS189) | Potency (C2A) | Potency (CP185) | Potency (CP191) | Potency (CP192) | Potency (CP194) | Potency (CP201) | Potency (CP203) | Potency (CP211) | Potency (CP215) | Potency (CP217) | Potency (CP237) | Potency (CP238) | Potency (CP247) | Potency (CP250) | Potency (CP252) | Potency (CP256) | Potency (CP260) | Potency (CP262) | Potency (CP265) | Potency (CP266) | Potency (CP268) | Potency (CP269) | Potency (CP286) | Potency (CP291) | Potency (CP297) | Potency (CP305) | Potency (CP315) | Potency (CP325) | Potency (CP329) | Potency (CP335) | Potency (DFO2036) | Potency (DIV17) | Potency (DIV30) | Potency (Dd2) | Potency (ECU) | Potency (FAB9) | Potency (GB4) | Potency (HB3) | Potency (ICS) | Potency (JCK) | Potency (N140) | Potency (P93_24) | Potency (P94_40) | Potency (PAD) | Potency (PC15)
active: Potency [7] 11.4 µM
